Laboratory results from PubChem BioAssay (Tox21).
Results filed as inconclusive are left out. Unmarked numbers belong to inactive results. The source made the active and inactive calls. The call rests on the fitted dose curve.
On the % scale 0 is the no-effect control and ±100 the full control effect; potency means the concentration at half of the fitted maximal effect.

Test: qHTS assay to identify small molecule agonists of the hypoxia (HIF-1) signaling pathway - cell viability counter screen (AID 1224844); further: nearly all actives have a fitted effect of over 50% in size
Settings: HRE-bla ME-180 viability, CellTiter-Glo luminescence, 17 h; series mostly up to 76.8 µM; activity change, negative = cytotoxicity: at the top concentration
How it was run: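 In this counter screen, HRE-bla ME-180 cell viability after 17 hrs of compound exposure at 37C was read by CellTiter-Glo luminescence, multiplexed with the beta-lactamase reporter measurement.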
In the case of `CCCCCl`, the “activity change, negative = cytotoxicity” value is reported as -3.11%.
For `CC(C)(C)NCC(O)c1cc(Cl)c(N)c(C(F)(F)F)c1` (centres undefined), the “activity change, negative = cytotoxicity” value was 6.3% [at 35.3 µM].
In the case of `O=C(Cc1ccccc1)OCCc1ccccc1`, the “activity change, negative = cytotoxicity” value is reported as 6.94%.
In the case of `N#CC(C#N)=C(C#N)C#N`, the “activity change, negative = cytotoxicity” value is reported as -4.62%.
With `O=C(O)COc1cc(Cl)c(Cl)cc1Cl` the Potency was “inactive”.
For `CCCC(C)(COC(N)=O)COC(=O)NC(C)C` (centres undefined), the Potency was “inactive”.
For `CN1CC[C@]23c4c5ccc(O)c4O[C@H]2[C@@H](O)C=C[C@H]3[C@H]1C5`, the “activity change, negative = cytotoxicity” value was 4.36%.
For `CCOP(=S)(S)OCC`, the “activity change, negative = cytotoxicity” value was 3.69%.
For `C=CCc1ccccc1O`, the “activity change, negative = cytotoxicity” value was 9.41%.
In the case of `CC(C)(C)OOC(C)(C)CCC(C)(C)OOC(C)(C)C`, the “activity change, negative = cytotoxicity” value is reported as 2.7%.
In the case of `O=S(=O)(c1ccccc1)c1ccccc1`, the “activity change, negative = cytotoxicity” value is reported as -3.4%.
Work on `Nc1c(Br)cc(Br)c2c1C(=O)c1ccccc1C2=O` yielded an activity change, negative = cytotoxicity of 1.81% [at 15.8 µM].
For `COc1cc(CC(C)N)c(OC)cc1Br` (centres undefined), the “activity change, negative = cytotoxicity” value was 13.5%.
In the case of `O=C(O)c1ccc(=O)[nH]c1`, the “activity change, negative = cytotoxicity” value is reported as 1.62% [at 35.3 µM].
With `CCNC(=O)NC(=O)/C(C#N)=N/OC` the “activity change, negative = cytotoxicity” value was 7%.
In the case of `C=CCOCC1CO1` (centres undefined), the “activity change, negative = cytotoxicity” value is reported as -2.02%.
In the case of `CCCSP(=S)(OCC)Oc1ccc(SC)cc1` (centres undefined), the “activity change, negative = cytotoxicity” value is reported as -6.08%.
In the case of `CCOP(=S)(OCC)Oc1ccc(S(C)=O)cc1` (centres undefined), the “activity change, negative = cytotoxicity” value is reported as 17.2%.
In the case of `C=C(C)C(=O)OCCCCOC(=O)C(=C)C`, the “activity change, negative = cytotoxicity” value is reported as 11.1%.
With `C=C(Cl)Cl` the “activity change, negative = cytotoxicity” value was -2.59%.
In the case of `Clc1ccc(Cl)c(Cl)c1`, the Potency is reported as “inactive”.
For `NNCCO`, the “activity change, negative = cytotoxicity” value was -4.14%.
For `O=C(N[C@H]1CN2CCC1CC2)c1ccc2c(c1)OCCO2`, the “activity change, negative = cytotoxicity” value was -8.64%.
For `ClCc1ccccc1Cl`, the “activity change, negative = cytotoxicity” value was 2.21%.
In the case of `Nc1ccccc1C(=O)OCCc1ccccc1`, the Potency is reported as “inactive”.
In the case of `O=C=NC1CCCCC1`, the “activity change, negative = cytotoxicity” value is reported as 0.265%.
For `c1ccc2c(c1)sc1ccccc12`, the Potency was “inactive”.
For `N#CC1(N=NC2(C#N)CCCCC2)CCCCC1`, the “activity change, negative = cytotoxicity” value was -0.597%.
With `CCOC(C(=O)OCCN(C)C)(c1ccccc1)c1ccccc1` the “activity change, negative = cytotoxicity” value was -9.34% [at 35.3 µM].
With `CC1(C)CC(=O)CC(C)(C)N1[O]` the “activity change, negative = cytotoxicity” value was 1.95%.
With `CCC[N+](CCC)(CCC)CCC` the “activity change, negative = cytotoxicity” value was 6.52%.
For `Nc1cc(Cl)cc(C(=O)O)c1Cl`, the Potency was “inactive”.
In the case of `C[C@H]1[C@@H]2Cc3ccc(O)cc3[C@@]1(C)CCN2C`, the “activity change, negative = cytotoxicity” value is reported as -1.18% [at 200 µM].
For `CCCCCCCCCCCCN(C)C`, the “activity change, negative = cytotoxicity” value was -0.0199%.
With `CC(C)(C)NCC(O)c1ccccc1Cl` (centres undefined) the “activity change, negative = cytotoxicity” value was 6.56% [at 35.3 µM].
With `COc1cc(C[C@@H](C)N)c(OC)cc1Br` the “activity change, negative = cytotoxicity” value was -1.23%.
With `CCCCNC(=O)OCC#CI` the Potency was 48.7 µM (active).
In the case of `CC(C)CCCCCCCOC(=O)c1ccccc1C(=O)OCCCCCCCC(C)C`, the “activity change, negative = cytotoxicity” value is reported as -8.17%.
With `C1CS1` the “activity change, negative = cytotoxicity” value was -6.62%.
